Each structure is given as a SMILES string. Compounds without any hit were thinned out: in the full panel of roughly 83,000, 20% have a hit.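 Negative percent growth values reflect cell death: -40 means 40% of the cells present at the start died, and -100 means all died.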 A number with no mark means an inactive call. Active and inactive are the calls of the source. The calls were made as follows: active = growth percent below 10; inactive = the rest.

Some test systems named below: HCT-15 colon; HT29 colon; SNB-75 CNS; SNB-19 CNS; U251 CNS; PC-3 prostate; SK-MEL-5 melanoma; UACC-62 melanoma; LOX IMVI melanoma; SK-MEL-28 melanoma; SK-MEL-2 melanoma; EKVX NSCLC; SN12C renal; UO-31 renal; TK-10 renal; ACHN renal; CAKI-1 renal; A498 renal; CCRF-CEM leukemia; MOLT-4 leukemia.
Experiment in all cases: NCI-60 one-dose screen, 48 h (100 = growth as untreated, 0 = no growth, -100 = all killed)
Holding throughout (details): 10 µM unless noted

For the compound `Nc1nc2c(c3ncccc13)C(c1cccc(Br)c1)Cc1ncccc1-2` (stereo not given), the growth was 17.6% in the assay with HCT-15 colon; 0.652% (active) in the assay on HT29 colon; 30.1% in the assay with SNB-75 CNS; 31.6% with SNB-19 CNS; 11.3% in the assay on U251 CNS; 25.6% with PC-3 prostate. Further, the growth is 31.8% in the assay on SK-MEL-5 melanoma; 27.4% with UACC-62 melanoma; 38.9% in the assay on LOX IMVI melanoma; 55.1% with SK-MEL-28 melanoma; 3.12% (active) with SK-MEL-2 melanoma; 41% in the assay on EKVX NSCLC. In addition, the growth in the assay with SN12C renal was 34.4%; with UO-31 renal it was 33.8%; in the assay on TK-10 renal it was 35.2%; with ACHN renal it was 43%; in the assay with CAKI-1 renal, 41.4%; with A498 renal it was -14.9% (active). For the same compound, the growth in the assay on CCRF-CEM leukemia is 8.84% (active); in the assay on MOLT-4 leukemia it was 7.86% (active).
On to `c1ccc(-c2nc(N3CCOCC3)c3c4c(sc3n2)CCCCC4)nc1`, for which the growth with HCT-15 colon is 59.5%; in the assay with HT29 colon, 54.5%; in the assay with SNB-75 CNS, 45.9%; in the assay on SNB-19 CNS it was 62.5%; with U251 CNS, 59.9%; with PC-3 prostate it was 41.7%. Also, the growth in the assay with SK-MEL-5 melanoma is 23.4%; in the assay on UACC-62 melanoma, 56.1%; with LOX IMVI melanoma, 83.2%; in the assay on SK-MEL-28 melanoma, 61.8%; in the assay on SK-MEL-2 melanoma, 61.7%; with EKVX NSCLC, 50.1%. The growth with SN12C renal was 69%; with UO-31 renal, 35.7%; with TK-10 renal it was 45.1%; in the assay with ACHN renal, 65.1%; with CAKI-1 renal, 46.2%; in the assay on A498 renal it was 9.92% (active). Further, the growth with CCRF-CEM leukemia is 79.9%; in the assay with MOLT-4 leukemia, 58.9%.
As for `CSc1ccc(N=C=C(c2ccccc2)c2ccccc2)cc1`, the growth with HCT-15 colon was 87.3%; in the assay on HT29 colon, 87.3%; with SNB-75 CNS, 84.7%; with SNB-19 CNS, 91.7%; in the assay with U251 CNS it was 86.4%; in the assay on PC-3 prostate, 84.6%. Moreover, the growth in the assay with SK-MEL-5 melanoma was 99.6%; with UACC-62 melanoma it was 83.1%; in the assay on LOX IMVI melanoma it was 70.2%; with SK-MEL-28 melanoma it was 99.2%; with SK-MEL-2 melanoma it was 93.5%; in the assay on EKVX NSCLC, 96.6%. In addition, the growth was 81.7% in the assay on SN12C renal; 83.5% in the assay with UO-31 renal; 99.6% in the assay with TK-10 renal; 92.9% with ACHN renal; 96.9% in the assay on CAKI-1 renal; 81.8% with A498 renal. The growth in the assay on CCRF-CEM leukemia is 1.03% (active); in the assay with MOLT-4 leukemia it was 34.7%.
For `C=C1CC[C@@H]2[C@](C)(COC(C)=O)[C@H](OC(C)=O)CC[C@@]2(C)[C@@H]1CC(Nc1ccc(S(=O)(=O)Nc2ccc(Cl)nn2)cc1)C1=CCOC1=O` (stereo not given in full), the growth in the assay with HCT-15 colon was -18.4% (active); in the assay with HT29 colon, -18.3% (active); with SNB-75 CNS, 25.2%; in the assay on SNB-19 CNS, 76%; with U251 CNS, -41.2% (active); in the assay on PC-3 prostate, 38.4%. The growth with SK-MEL-5 melanoma was 35.8%; in the assay on UACC-62 melanoma it was -50% (active); in the assay on LOX IMVI melanoma, -84.6% (active); with SK-MEL-28 melanoma it was 6.66% (active); with SK-MEL-2 melanoma it was 58.3%; in the assay on EKVX NSCLC, 87.3%. In addition, the growth with SN12C renal is -27.6% (active); in the assay on UO-31 renal it was 18.4%; with TK-10 renal, 69.8%; in the assay on ACHN renal, 16.1%; in the assay with CAKI-1 renal, 31.8%; in the assay on A498 renal, 89%. Moreover, the results for the growth in the assay on CCRF-CEM leukemia and in the assay on MOLT-4 leukemia were -10.3% (active) and 0.401% (active), respectively.
Consider `NC(=S)N/N=C/c1ccc(OCc2ccccc2)cc1`, for which the growth was 47.8% in the assay on HCT-15 colon; 47.7% in the assay with HT29 colon; 67.8% in the assay on SNB-75 CNS; 73.1% in the assay with SNB-19 CNS; 71.8% in the assay with U251 CNS; 64.2% in the assay on PC-3 prostate. In addition, the growth with SK-MEL-5 melanoma was 86.4%; in the assay with UACC-62 melanoma, 61.8%; in the assay on LOX IMVI melanoma, 82.1%; with SK-MEL-28 melanoma it was 80%; in the assay on SK-MEL-2 melanoma it was 54.2%; in the assay with EKVX NSCLC, 74.8%. Besides, the growth with SN12C renal is 70.6%; in the assay on UO-31 renal it was 22.8%; with TK-10 renal, 60.2%; in the assay with ACHN renal it was 67%; in the assay with CAKI-1 renal, 68.2%; in the assay with A498 renal, 71.5%. In addition, the growth was 39.1% in the assay with CCRF-CEM leukemia and 32.1% with MOLT-4 leukemia.
In the case of `CCOC(=O)c1c2c(n3ccc(NC(=O)CCN4CCCCC4)cc13)C(=O)c1ncccc1C2=O`, the growth in the assay with HCT-15 colon was -62.9% (active); with HT29 colon it was -61.5% (active); with SNB-75 CNS, 23.9%; in the assay on SNB-19 CNS it was -42.7% (active); in the assay on U251 CNS, -86.3% (active); in the assay with PC-3 prostate, 47.3%. Also, the growth in the assay on SK-MEL-5 melanoma was -83.6% (active); with UACC-62 melanoma it was -50.6% (active); with LOX IMVI melanoma, -63.9% (active); in the assay on SK-MEL-28 melanoma, -64.7% (active); in the assay with SK-MEL-2 melanoma it was 52.1%; with EKVX NSCLC it was 67.9%. Besides, the growth in the assay with SN12C renal was 30.2%; with UO-31 renal, 10.3%; in the assay on TK-10 renal, 54%; in the assay with ACHN renal, -52.5% (active); in the assay with CAKI-1 renal, 16.9%; with A498 renal it was 58.5%. In addition, the growth was -22.9% (active) in the assay on CCRF-CEM leukemia and -25.9% (active) in the assay with MOLT-4 leukemia.
As for `C=C1CC[C@@H]2[C@](C)(COC(C)=O)[C@H](OC(C)=O)CC[C@@]2(C)[C@@H]1CC(Nc1ccc(S(=O)(=O)Nc2nc(C)cc(C)n2)cc1)C1=CCOC1=O` (stereo not given in full), the growth with HCT-15 colon is 49.2%; in the assay on HT29 colon, 46.2%; in the assay with SNB-75 CNS, 44.6%; in the assay with SNB-19 CNS, 100%; with U251 CNS, 48.2%; in the assay on PC-3 prostate, 65.2%. Further, the growth was 74.2% in the assay on SK-MEL-5 melanoma; 32.9% in the assay on UACC-62 melanoma; -60.6% (active) with LOX IMVI melanoma; 83.5% with SK-MEL-28 melanoma; 88.5% in the assay on SK-MEL-2 melanoma; 74.5% in the assay on EKVX NSCLC. Also, the growth in the assay with SN12C renal was 38.2%; with UO-31 renal, 71.2%; in the assay with TK-10 renal it was 111%; with ACHN renal it was 71.6%; in the assay with CAKI-1 renal, 74%; in the assay on A498 renal, 85.3%. Also, the growth is 2.96% (active) with CCRF-CEM leukemia and 24.6% with MOLT-4 leukemia.
Take `O=C1c2cc3c(cc2-c2c1c1cc(F)c(F)cc1c(=O)n2C[C@H](O)CO)OCO3`: the growth with HCT-15 colon is 1.58% (active); with HT29 colon, 0.994% (active); in the assay on SNB-75 CNS, 4.14% (active); in the assay on SNB-19 CNS it was 6.51% (active); in the assay on U251 CNS, -15.5% (active); with PC-3 prostate it was 8.59% (active). Besides, the growth in the assay on SK-MEL-5 melanoma was -91.5% (active); in the assay on UACC-62 melanoma, -48.2% (active); in the assay on LOX IMVI melanoma it was -45.4% (active); with SK-MEL-28 melanoma, 10.1%; in the assay with SK-MEL-2 melanoma, -26% (active); in the assay with EKVX NSCLC it was 14.7%. Also, the growth in the assay with SN12C renal is -12.6% (active); in the assay with UO-31 renal it was -56.8% (active); in the assay with TK-10 renal, -27.6% (active); with ACHN renal, -61.5% (active); with CAKI-1 renal, -4.95% (active); in the assay with A498 renal, -79.4% (active). The growth in the assay on CCRF-CEM leukemia is -10.9% (active); in the assay on MOLT-4 leukemia, -26% (active).

These data come from PubChem BioAssay (NCI).
